In the supplement of paper PMC10503962:

Each compound was assayed on Trichuris muris adult worms (assay: mean motility score (Paragon pixel variance) of adult worms (arbitrary units); higher = more motile worms, i.e. less anthelmintic effect; extreme values may be limits of the assay). Conditions: 100 µM; 24 h.
In short: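 Motility score was obtained through Paragon pixel-variance analysis and averaged across replicate wells. To generate it, single adult Trichuris muris worms taken from infected NOD SCID mice were kept for 24 h at 37°C and 5% CO2 in 96-well plates, each well holding 100 μL RPMI-1640 plus antibiotics and drug at 100 μM (1% v/v DMSO). The plates were then recorded on an automated phenotyping platform (200 frames, 100 ms apart).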

Row | Compound | mean motility score
1 | CN1CCN(C2=Nc3cc(Cl)ccc3Nc3ccccc32)CC1 [clozapine] | 2870
2 | Cc1nnc(NS(=O)(=O)c2ccc(N)cc2)s1 [sulfamethizole] | 3570
3 | Nc1ccc(S(=O)(=O)Nc2ncccn2)cc1 [sulfadiazine] | 2030
4 | OC(CCCN1CCCCC1)(c1ccccc1)c1ccccc1 [diphenidol] | 1940
5 | CC(C)[C@H](N)C(=O)OCCOCn1cnc2c(=O)nc(N)[nH]c21.Cl [valacyclovir hydrochloride] | 4300
6 | NCCS [cysteamine] | 2360
7 | NNc1nncc2ccccc12 [hydralazine] | 1960
8 | O=C(CCCN1CCC(O)(c2ccc(Cl)cc2)CC1)c1ccc(F)cc1 [haloperidol] | 2820
9 | Nc1cc(-c2ccncc2)cnc1O [inamrinone] | 3880
10 | Cl.Nc1c2c(nc3ccccc13)CCCC2 [tacrine hydrochloride] | 2770
11 | C=C(CC)C(=O)c1ccc(OCC(=O)O)c(Cl)c1Cl [ethacrynic acid] | 215
12 | Cc1cn([C@H]2C=C[C@@H](CO)O2)c(=O)[nH]c1=O [stavudine] | 2180
13 | Nc1ccc(S(=O)(=O)NC(=O)c2ccccc2)cc1 [sulfabenzamide] | 4050
14 | O=C(c1ccccc1)c1ccc2n1CCC2C(=O)O (stereo not drawn) [ketorolac] | 2460
15 | O=C(O)COc1ccc(C(=O)c2cccs2)c(Cl)c1Cl [ticrynafen] | 3440
16 | N=C(N)NCCC[C@H](N)C(=O)O [arginine] | 2980
17 | CCCNC(=O)NS(=O)(=O)c1ccc(Cl)cc1 [chlorpropamide] | 2860
18 | CNCCCN1c2ccccc2CCc2ccccc21 [desipramine] | 1090
19 | CNC1(C)[C@H]2CC[C@H](C2)C1(C)C.Cl (stereo partly drawn) [mecamylamine hydrochloride] | 3150

Row | Compound | mean motility score
20 | CCOC(=O)[C@H](CCc1ccccc1)N[C@@H](C)C(=O)N1CCC[C@H]1C(=O)O [enalapril] | 2120
21 | O=C1O[C@H](CO)[C@@H](O)[C@H](O)[C@H]1O [gluconolactone] | 2100
22 | CC1(C)NC(=O)N(c2ccc([N+](=O)[O-])c(C(F)(F)F)c2)C1=O [nilutamide] | 1900
23 | Nc1ccccc1NC(=O)c1ccc(CNC(=O)OCc2cccnc2)cc1 [entinostat] | 2720
24 | CC(c1cc2ccccc2s1)N(O)C(N)=O (stereo not drawn) [zileuton] | 3310
25 | NC(=O)CC[C@H](N)C(=O)O [glutamine] | 3380
26 | CCCCC1C(=O)N(c2ccccc2)N(c2ccccc2)C1=O [phenylbutazone] | 1530
27 | Nc1cc(C(F)(F)F)c(-c2cc(N3CCOCC3)nc(N3CCOCC3)n2)cn1 [buparlisib] | 3960
28 | O=C(c1ccc(F)cc1)C1CCN(CCn2c(=O)[nH]c3ccccc3c2=O)CC1 [ketanserin] | 3020
29 | Cc1cc(CC(=O)[O-])n(C)c1C(=O)c1ccc(Cl)cc1.[Na+] [zomepirac sodium] | 2840
30 | CCCc1cc(C(N)=S)ccn1 [protionamide] | 2460
31 | CC1(C)[C@@H](O[C@H]2O[C@H](C(=O)O)[C@@H](O)[C@H](O)[C@H]2O[C@@H]2O[C@H](C(=O)O)[C@@H](O)[C@H](O)[C@H]2O)CC[C@]2(C)[C@H]3C(=O)C=C4[C@@H]5C[C@@](C)(C(=O)O)CC[C@]5(C)CC[C@@]4(C)[C@]3(C)CC[C@@H]12 [glycyrrhizin] | 1890
32 | COc1cc2c(Nc3ccc(Br)cc3F)ncnc2cc1OCC1CCN(C)CC1 [vandetanib] | 0
33 | CC[N+](CC)(CC)CCOc1cccc(OCC[N+](CC)(CC)CC)c1OCC[N+](CC)(CC)CC.[I-].[I-].[I-] [gallamine triethiodide] | 4310
34 | C[C@@H]1C[C@H]2[C@@H]3CCC4=CC(=O)C=C[C@]4(C)[C@@]3(F)[C@@H](O)C[C@]2(C)[C@@]1(O)C(=O)CO [dexamethasone] | 1780
35 | COc1cc2nc(N(C)CCCNC(=O)C3CCCO3)nc(N)c2cc1OC (stereo not drawn) [alfuzosin] | 2420
36 | CCN1CC(CCN2CCOCC2)C(c2ccccc2)(c2ccccc2)C1=O.Cl (stereo not drawn) [doxapram hydrochloride] | 1820
37 | CC1CCc2c(N3CCC(O)CC3)c(F)cc3c(=O)c(C(=O)O)cn1c23 (stereo not drawn) [nadifloxacin] | 2660
38 | O=C1c2cccc(O)c2C(=O)c2c(O)cccc21 [danthron] | 2660
